Bioassay records (PubChem)
Most compounds without a hit are left out; they make up all but 2.6% or so of the library.
aDG glyco up: activators of alpha-DG glycosylation, primary screen, uHTS, Pro5-aDG cells, AlphaScreen; alpha-DG glycosylation AlphaScreen (IIH6); 0% Pro5, 100% B10-LARGE cell signal; activation, % at 10 µM; 360,000 compounds, 0.22% hits;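 active = activation of at least 8% versus controls, or a plate z-score of at least 8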;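 note: Pro5 are CHO cells carrying HIG-tagged alpha-DG that lacks glycosylation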
EBV LMP1 NFkB: EBV LMP1-driven NF-kappaB luciferase reporter inhibitors, primary screen, cell-based, luminescence, single point | LMP1-induced NF-kappaB luciferase reporter cells | inhibition, % at 12.5 µM | 350,000 compounds, 0.69% hits; in the data active = inhibition above about 41%;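 note: 0% = neutral control wells and 100% = reference inhibitor control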
HSP90 inh: HSP90 inhibitors, primary screen, cell lysate, luminescence | 290,000 compounds, 0.91% hits | Heat shock protein HSP 90 (rabbit reticulocyte lysate; luciferase refolding) | AID 1789, 2009 | Rabbit reticulocyte lysate, luciferase refolding luminescence, 3 h | inhibition, % at 5.6 µM;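 active = inhibition above the screen-wide mean plus 3 SD, computed separately per campaign, cut at about 16% in these data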;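 note: 0% = DMSO wells and 100% = 60 µM geldanamycin wells; inhibitors lower the luminescence because luciferase stays unfolded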
TWEAK-Fn14 inh: inhibitors of TWEAK-Fn14 signaling, primary screen, luciferase reporter cells, uHTS; 360,000 compounds, 2% hits; AID 1159606, 2016; inhibition, % at 10 µM; TWEAK-stimulated Fn14 reporter cells, luciferase luminescence, 8 h; in the data active = inhibition above about 50%
LGR2 antag: inhibitors of bursicon-induced LGR2 CRE-luciferase signal, primary screen, cell-based, HEK293, CRE-luciferase reporter, bursicon stimulation | bursicon-stimulated, 4 h | Drosophila bursicon receptor LGR2 (rickets) | 380,000 compounds, 0.35% hits | inhibition, % at 9.99 µM;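 active = drop in luminescence signal, shown as inhibition above about 50% in the replicate tests, limit read from the data, passing the limit was not always enough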;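 note: agonist challenge used bursicon conditioned medium at about half maximal strength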
TROY signal inh: inhibitors of TROY-driven NF-kB signaling, primary screen, Q293 LMP1-TROYcd cells, NF-kB luciferase, uHTS. inhibition, % at 10 µM. Q293 LMP1-TROYcd NF-kB luciferase reporter, 4 h. 360,000 compounds, 0.98% hits;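 active = compounds whose plate-normalised and pattern-corrected inhibition of the luciferase reporter signal at the single screening dose is 50% or more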
aDG conf: alpha-DG glycosylation enhancers, retest, confirmation, single concentration, Pro5-aDG cells; AID 651671, 2012; activation, % at 10 µM (by protocol); IIH6 AlphaLISA; scaled to LARGE-overexpressing B10 cells as 100%; shares compounds with aDG glyco up; 600 compounds, 17% hits;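 active = activation of at least 7% in one or more replicates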;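 note: cells exposed to compound for two days before detection; 0% = DMSO-treated Pro5 cells and 100% = DMSO-treated B10-LARGE cells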
The depositor's hits bear a star; · = no result shown.

SMILES	aDG glyco up	EBV LMP1 NFkB	HSP90 inh	TWEAK-Fn14 inh	LGR2 antag	TROY signal inh	aDG conf
CC(C)NC(=O)Nc1ccc2c(c1)C(=O)N([C@H](C)CO)C[C@H](C)[C@@H](CN(C)S(=O)(=O)c1cccs1)OCCCC[C@H](C)O2	·	·	·	·	10	·	·
CCCCn1c(/N=C/c2ccc(N(C)C)cc2)nc2ccccc21	4.9*	4	-2	-24	·	-34	-1
C[C@@H]1CCCCO[C@H](CN(C)C(=O)C2CCCCC2)[C@H](C)CN([C@@H](C)CO)C(=O)c2cc(NS(C)(=O)=O)ccc2O1	·	·	·	·	16	·	·
CCC(=O)Nc1cccc(-c2nc3ccc(C)cc3o2)c1	0	-28	-3	-4	-59	-42	·
N#Cc1ccsc1NC(=O)c1ccc2ncsc2c1	15*	-24	·	-17	-88	-32	5.5*
C[C@H](CO)N1C[C@H](C)[C@H](CN(C)C(=O)Nc2cc(F)ccc2F)Oc2ncc(-c3cccc(F)c3)cc2C1=O	·	·	·	·	-3	·	·
C/C=C/c1ccc([C@H]2[C@@H](CO)N(C(=O)CC)[C@H]2CN(C)S(C)(=O)=O)cc1	·	·	·	·	-2	·	·
CN(C(=O)CSc1ncnc2ccccc12)C1CCS(=O)(=O)C1 (configuration not stated)	4.5*	6	·	13	11	15	-1
O=C(CN1C(=O)c2ccc(Br)cc2C1=O)NCC1CCCO1 (configuration not stated)	5.5*	0	-1	15	3	-18	1
C[C@@H](NC(=O)C[C@@H]1C[C@H]2c3cc(NC(=O)c4ccc5c(c4)OCO5)ccc3O[C@H]2[C@@H](CO)O1)c1ccccc1	·	·	·	·	-1	·	·
C/C=C/c1cnc2c(c1)C(=O)N([C@@H](C)CO)C[C@H](C)[C@H](CN(C)C(=O)Nc1ccc(OC)cc1)O2	·	·	·	·	1	·	·
COc1cccc(-c2ccc([C@@H]3[C@@H](CO)N4CCCCN(C(=O)NC(C)C)C[C@@H]34)cc2)c1	·	·	·	·	-4	·	·
COCCNC(=S)N/N=C(\C)c1ccc(O)cc1	7.4*	-7	3	6	39	-10	0
O=C(NCCS(=O)(=O)NCC1CCCO1)c1ccccc1 (configuration not stated)	5.2*	-4	·	5	-5	-8	3
